Where “and” joins values, the source holds several entries; their conditions need not be identical. Equal values may be shown once. Calls of active or inactive are those of the source.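 Rule for the calls, unless noted: active = normalized viability below 100% at a tested concentration; inactive = the rest.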
What was measured:
[1] = liver-stage malaria parasite growth inhibition, primary screen, cell-based, HepG2, luciferase luminescence, HepG2 viability (AID 624349; in the data active = parasite load remaining mostly below about 12%, no sharp cut-off; inactive = mostly above about 10%;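 note: 100% = mean of DMSO negative control wells on the same plate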); conditions: P. berghei liver stage in HepG2, luciferase luminescence, concentration not given here; parasite load remaining: stronger effect = lower value; viability: measured here: HepG2 viability without parasites
[2] = stimulators of nuclear beta-catenin in C2C12, primary screen, imaging, WNT3A-conditioned medium, mouse C2C12, NPC library (AID 1117326; in the data active = nuclear beta-catenin stimulation mostly above about 4.2%, no sharp cut-off; inactive = mostly below about 10%); conditions: stronger effect = higher value
[3] = stimulators of insulin release from INS-1E, primary screen, cell-based, 5 mM glucose, NPC library (AID 1117329;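 active = compound raises insulin release from rat beta cells at 5 mM glucose, no numeric limit stated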); conditions: rat INS-1E insulin secretion, at 10 µM, stronger effect = higher value
[4] = growth inhibition of GSK3B-pretreated HCT116 cells – cell-based, CellTiter-Glo, 0.2 to 20 µM (AID 1117336;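 active = compounds lowering colon cancer cell viability after pretreatment blocking the GSK3B kinase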); conditions: HCT116 viability after GSK3B inhibitor, at 20 µM, stronger effect = higher value
[5] = inhibition of endothelial tube formation, primary screen, imaging, VEGF stimulated, CD31 staining, tube area, NPC library (AID 1117340;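 active = compound that reduces growth-factor-driven endothelial tube area in a mixed cell culture, no cutoff stated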); conditions: VEGF-stimulated ADSC/ECFC co-culture, at 10 µM, stronger effect = higher value
[6] = glucagon-like peptide 1 release enhancers, primary assay, NCI-H716 cell line, NPC library (AID 1117341;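 active = compound raises GLP1 secretion from the human gut endocrine cells, with no numeric limit stated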); conditions: NCI-H716 cells, at 10 µM, stronger effect = higher value
[7] = HCT116 colon cancer cell growth inhibition, primary screen, CellTiter-Glo luminescence, NPC library (AID 1117342;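 active = compounds that lower survival of HCT116 colon cancer cells in the luminescence readout, no numeric limit stated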); conditions: at 20 µM (top of the series)
[8] = CellTiter-Glo luminescent readout of SW480 viability loss, NPC library primary (AID 1117343;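 active = compounds that lower viability of the colon cancer cells in the luminescence readout, with no numeric limit stated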); conditions: CellTiter-Glo luminescence; at 20 µM (top of the series) unless noted
[9] = decreased DLD-1 cellular survival, CellTiter-Glo luminescent readout, NPC compound collection, primary HTS (AID 1117346;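 active = compounds that lower survival of DLD-1 colon cancer cells in the luminescence readout, no cutoff given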); conditions: DLD-1 viability, CellTiter-Glo luminescence; at 20 µM (top of the series)
[10] = differential killing of epithelial or mesenchymal cells, primary screen, imaging, PC-3E GFP, TEM4-18 mCherry, co-culture (AID 1345086;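 active = compounds killing one labelled cell type while sparing the other, by normalised counts and ratio limits, not self-fluorescent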;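 for all read-outs here: cells exposed to compound for 72 h before imaging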;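 for red/green cell ratio (normalised): normalised mesenchymal count divided by normalised epithelial count so high means epithelial killing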); conditions: imaging cell counts, at 1 µM; for red/green cell ratio (normalised): actives lie on both sides, counts scaled to control wells, 1 = unselective
[11] = sensitizers of A549 cells to miR-34 induction, primary screen, imaging, A549 dox-inducible miR-34, nuclei and caspase counts (AID 1347080;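 active = compounds whose cell count with miR-34 switched on is under 0.7 times the count with it off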); conditions: A549 miR-34 inducible, Hoechst nuclei count, 48 h
[12] = survival rescue of mitochondrial mutant cells in low glucose, primary screen, MELAS cybrids, Rieske KO mouse fibroblasts, CellTiter-Glo (AID 1508586;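 active = mean z-score across replicates of 1.96 or higher in either the MELAS or the Rieske mutant cell line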;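 note: z relative to plate mean and SD of compound and empty wells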)
[13] = ovarian cancer cell viability with rucaparib, profiling panel, oncology-focused library, rucaparib conditional (AID 1508598); conditions: patient-derived ovarian cancer cells, CellTiter-Glo viability, 144 h, stronger effect = lower value
[14] = molecular target: NAD(+) hydrolase SARM1 (Homo sapiens) (UniProt Q6SZW1); test: SARM1 TIR NADase inhibitors, cell lysate, NAD-Glo luminescence (AID 1508614;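 active = compound whose remaining NAD level is above about 45 nM, limit read from the data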;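 note: higher remaining NAD means stronger inhibition of SARM1 NADase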); conditions: SAM-TIR HEK293T lysate NADase, at 1 µM, stronger effect = higher value
Sequence of NAD(+) hydrolase SARM1 (Homo sapiens) (Q6SZW1 whole entry, looked up): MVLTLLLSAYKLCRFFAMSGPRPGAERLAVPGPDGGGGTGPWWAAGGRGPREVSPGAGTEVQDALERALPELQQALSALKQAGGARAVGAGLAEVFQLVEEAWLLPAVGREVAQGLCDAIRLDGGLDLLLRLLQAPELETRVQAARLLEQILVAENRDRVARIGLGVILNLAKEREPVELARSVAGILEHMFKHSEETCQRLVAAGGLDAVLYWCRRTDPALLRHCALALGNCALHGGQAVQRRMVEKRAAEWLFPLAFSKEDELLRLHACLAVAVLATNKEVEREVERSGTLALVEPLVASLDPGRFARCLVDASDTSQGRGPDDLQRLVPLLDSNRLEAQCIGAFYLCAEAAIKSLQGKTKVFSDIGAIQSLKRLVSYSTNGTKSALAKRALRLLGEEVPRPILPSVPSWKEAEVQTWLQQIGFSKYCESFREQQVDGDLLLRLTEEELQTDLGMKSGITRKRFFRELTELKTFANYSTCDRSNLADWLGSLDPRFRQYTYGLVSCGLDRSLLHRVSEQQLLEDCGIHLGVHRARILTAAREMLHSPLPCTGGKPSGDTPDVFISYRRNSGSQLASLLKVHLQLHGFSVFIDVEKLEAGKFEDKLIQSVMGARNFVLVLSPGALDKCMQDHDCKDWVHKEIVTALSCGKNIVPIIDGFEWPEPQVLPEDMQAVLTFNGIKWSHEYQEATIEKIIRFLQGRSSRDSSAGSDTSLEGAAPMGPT

[15] = hESC survival regulators, cell-based (AID 493140; call rule not given here;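 note: cells exposed to compounds for four days before counting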); conditions: human embryonic stem cell survival screen; stronger effect = higher value
[16] = measured here: epithelial PC-3E GFP cell survival
[17] = measured here: mesenchymal TEM4-18 mCherry cell survival
[18] = stronger effect = lower value, cell number ratio, induced over uninduced
[19] = measured here: relative caspase fold change +Dox/-Dox
[20] = measured here: total cells with miR-34 induction, stronger effect = lower value
[21] = measured here: total cells without miR-34 induction
[22] = MELAS cybrid survival, CellTiter-Glo 48 h, stronger effect = higher value
[23] = Rieske KO mouse fibroblast survival, CellTiter-Glo 72 h

COc1c(C)c2c(c(O)c1C/C=C(\C)CCC(=O)OCCN1CCOCC1)C(=O)OC2
1.62: z-score [12, 23]
0.88: normalised cell number [10, 17]
140%: viability [1]
3240: cell count [11, 21]
inactive: parasite load remaining [1] 10.4% | nuclear beta-catenin stimulation ([2]; at 10 µM) 19.6% | insulin secretion stimulation [3] 1.7% | GLP1 secretion stimulation [6] 0.3% | red/green cell ratio (normalised) [10] 0.71 | fold change [11, 18] 0.954 | z-score [12, 22] -0.954 | viability ([13]; at 0.000305 µM, OCI-C5x cells, with rucaparib 10 µM, 100% = cells with rucaparib alone) 104% | viability ([13]; at 0.000305 µM, OCI-C5x cells, without rucaparib) 112% | viability ([13]; at 0.000305 µM, OCI-P5x cells, without rucaparib) 100% | viability ([13]; at 0.00122 µM, OCI-C5x cells, with rucaparib 10 µM, 100% = cells with rucaparib alone) 119% | viability ([13]; at 0.00122 µM, OCI-C5x cells, without rucaparib) 108% | viability ([13]; at 0.00122 µM, OCI-P5x cells, without rucaparib) 104% | viability ([13]; at 0.00488 µM, OCI-C5x cells, with rucaparib 10 µM, 100% = cells with rucaparib alone) 122% | viability ([13]; at 0.00488 µM, OCI-C5x cells, without rucaparib) 110% | viability ([13]; at 0.00488 µM, OCI-P5x cells, with rucaparib 20 µM, 100% = cells with rucaparib alone) 101% | viability ([13]; at 0.00488 µM, OCI-P5x cells, without rucaparib) 108% | viability ([13]; at 0.0195 µM, OCI-C5x cells, with rucaparib 10 µM, 100% = cells with rucaparib alone) 115% | viability ([13]; at 0.0195 µM, OCI-C5x cells, without rucaparib) 113% | viability ([13]; at 0.0195 µM, OCI-P5x cells, with rucaparib 20 µM, 100% = cells with rucaparib alone) 108% | viability ([13]; at 0.0195 µM, OCI-P5x cells, without rucaparib) 109% | viability ([13]; at 0.0781 µM, OCI-C5x cells, with rucaparib 10 µM, 100% = cells with rucaparib alone) 146% | viability ([13]; at 0.0781 µM, OCI-C5x cells, without rucaparib) 149% | viability ([13]; at 0.0781 µM, OCI-P5x cells, with rucaparib 20 µM, 100% = cells with rucaparib alone) 107% | viability ([13]; at 0.313 µM, OCI-C5x cells, with rucaparib 10 µM, 100% = cells with rucaparib alone) 172% | viability ([13]; at 0.313 µM, OCI-C5x cells, without rucaparib) 147% | viability ([13]; at 1.25 µM, OCI-C5x cells, with rucaparib 10 µM, 100% = cells with rucaparib alone) 157% | viability ([13]; at 1.25 µM, OCI-C5x cells, without rucaparib) 110% | remaining NAD [14] 10 nM
28.6%: nuclear beta-catenin stimulation ([2]; stimulation, at 2 µM)
1.24: normalised cell number [10, 16]
1.15: fold change [11, 19]
active: viability decrease [4] 98.3% | tube area decrease [5] 79.8% | inhibition of viability [7] 83.9% | viability decrease (inhibition) [8] 71.8% | viability decrease (inhibition) [9] 53.3% | viability ([13]; at 0.000305 µM, OCI-P5x cells, with rucaparib 20 µM, 100% = cells with rucaparib alone) 90.9% | viability ([13]; at 0.00122 µM, OCI-P5x cells, with rucaparib 20 µM, 100% = cells with rucaparib alone) 95.2% | viability ([13]; at 0.0781 µM, OCI-P5x cells, without rucaparib) 87.7% | viability ([13]; at 0.313 µM, OCI-P5x cells, with rucaparib 20 µM, 100% = cells with rucaparib alone) 89.1% | viability ([13]; at 0.313 µM, OCI-P5x cells, without rucaparib) 63.2% | viability ([13]; at 1.25 µM, OCI-P5x cells, with rucaparib 20 µM, 100% = cells with rucaparib alone) 74.3% | viability ([13]; at 1.25 µM, OCI-P5x cells, without rucaparib) 42.1% | viability ([13]; at 5 µM, OCI-C5x cells, with rucaparib 10 µM, 100% = cells with rucaparib alone) 69% | viability ([13]; at 5 µM, OCI-C5x cells, without rucaparib) 52.7% | viability ([13]; at 5 µM, OCI-P5x cells, with rucaparib 20 µM, 100% = cells with rucaparib alone) 52.6% | viability ([13]; at 5 µM, OCI-P5x cells, without rucaparib) 30.9%
3090: cell count [11, 20]

C#CCN(C)CCCOc1ccc(Cl)cc1Cl
0.924 and 0.754 and 1.44: fold change [11, 19]
1.14: normalised cell number [10, 16] | normalised cell number [10, 17]
-0.5%: nuclear beta-catenin stimulation ([2]; stimulation, at 2 µM)
9370 and 9480 and 9800: cell count [11, 21]
0.294: z-score [12, 23]
100% and 71.8%: viability [1]
9600 and 8700 and 8160: cell count [11, 20]
inactive: survival [15] 8.67 | parasite load remaining [1] 88.7% and 89.7% | nuclear beta-catenin stimulation ([2]; at 10 µM) 0.3% | insulin secretion stimulation [3] -2.3% | viability decrease [4] -91.8% | tube area decrease [5] 22.3% | GLP1 secretion stimulation [6] -0.5% | inhibition of viability [7] 2.63% | viability decrease (inhibition) [8] 48.3% | viability decrease (inhibition) [9] 13.7% | red/green cell ratio (normalised) [10] 1 | fold change [11, 18] 1.02 and 0.917 and 0.833 | z-score [12, 22] 0.667 | remaining NAD [14] 10 nM

Nc1cc(C(Cl)=C(Cl)Cl)c(S(N)(=O)=O)cc1S(N)(=O)=O
1.14: normalised cell number [10, 16]
8790 and 9570 and 11100: cell count [11, 20]
0.96: normalised cell number [10, 17]
0.393 and 0.0455: z-score [12, 23]
inactive: survival [15] 8.08 | parasite load remaining [1] 69.8% and 78.4% and 58% | nuclear beta-catenin stimulation ([2]; at 10 µM) 3.8% | insulin secretion stimulation [3] 1.4% | viability decrease [4] 19% | tube area decrease [5] 7% | GLP1 secretion stimulation [6] 12.7% | inhibition of viability [7] -3.03% | viability decrease (inhibition) [8] -22% | viability decrease (inhibition) [9] 4.8% | red/green cell ratio (normalised) [10] 0.84 | fold change [11, 18] 0.893 and 0.936 and 0.859 | z-score [12, 22] -0.253 and -0.139 | remaining NAD [14] 10 nM
1.43 and 0.803 and 4.71: fold change [11, 19]
9850 and 10200 and 12900: cell count [11, 21]
125% and 85.5% and 102%: viability [1]
4.2%: nuclear beta-catenin stimulation ([2]; stimulation, at 2 µM)

Reference: PubChem BioAssay
